From PubChem BioAssay
Pf growth 96h = Primary qHTS for delayed death inhibitors of the malarial parasite plastid, 96 hour incubation; Potency, µM (top dose mostly 28.7 µM), without a hit: at the top dose activity change, negative = inhibition, usual class: inhibitors; AID 504834, 2011; P. falciparum luciferase reporter growth, 96 h; 320,000 tested, 6.9% active; further: potency means the concentration at half of the fitted maximal effect
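Delayed-death screen, second-generation endpoint: infected erythrocytes, 2% hematocrit, 0.05% parasitemia final; 96 hours at 37 C, 5% CO2; luciferase detection reagent; luminescence decrease equals reduced growth.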
Giardia FBPA inh = qHTS Assay for Inhibitors of Fructose-1,6-bisphosphate Aldolase from Giardia Lamblia; 290,000 tested, 0.71% active; Potency, µM (series often up to 59.6 µM), inactives show at the highest dose activity, negative = inhibition, hits mostly inhibitors; A8B2U2; purified Giardia FBPA; further: potency means the concentration at half of the fitted maximal effect; nearly all actives have a fitted effect of over 55% in size
Target sequence (A8B2U2 whole entry, looked up): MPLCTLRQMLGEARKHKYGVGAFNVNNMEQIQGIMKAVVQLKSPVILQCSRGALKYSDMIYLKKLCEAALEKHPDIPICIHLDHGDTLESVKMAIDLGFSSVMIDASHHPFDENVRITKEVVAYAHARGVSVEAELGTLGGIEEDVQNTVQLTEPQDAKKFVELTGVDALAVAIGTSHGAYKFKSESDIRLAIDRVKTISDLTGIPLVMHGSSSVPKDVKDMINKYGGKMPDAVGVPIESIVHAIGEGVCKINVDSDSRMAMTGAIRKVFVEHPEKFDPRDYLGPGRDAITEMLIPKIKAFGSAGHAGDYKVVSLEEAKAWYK
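Giardia FBPA (40 nM reagent) was preincubated 10 min at RT with compound (up to 57.5 uM final), then substrate plus GAPDH/TPI/NAD/arsenate coupling system with diaphorase/resazurin was added; resorufin fluorescence (525/598 nm) was read after 20 min.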
Sm TGR block = qHTS Assay for the Inhibitors of Schistosoma Mansoni Peroxiredoxins | purified TGR, DTNB reduction, TNB absorbance 405 nm | Potency, µM (top dose mostly 114 µM), for the others: top-dose activity change, negative = inhibition, hits mostly inhibitors | 360,000 tested, 3% active; further: potency means the concentration at half of the fitted maximal effect; nearly all actives have a fitted effect of over 60% in size
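First, TGR (20 nM dispensed) and NADPH were mixed with compound. Second, a 15 min room-temperature incubation followed. Third, further NADPH and then DTNB were added to start the reaction. Finally, TNB absorbance was monitored kinetically.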
Pf growth 48h = Primary qHTS for delayed death inhibitors of the malarial parasite plastid, 48 hour incubation | 310,000 tested, 5.9% active | P. falciparum luciferase growth in erythrocytes, 48 h | Potency, µM (highest dose often 28.7 µM), for inactives: top-dose activity change, negative = inhibition, actives largely listed as inhibitors; further: potency means the concentration at half of the fitted maximal effect
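Erythrocytes infected with P. falciparum carrying an integrated firefly luciferase reporter (2% hematocrit, 0.1% parasitemia final) were exposed to compounds in RPMI 1640 with 0.5% Albumax at 37 C, 5% CO2. Growth inhibition was scored as reduced luminescence.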
HCMV antiviral = qHTS Assay for inhibitors of the human cytomegalovirus (HCMV); HFF cells, HCMV-luciferase reporter, 72 h; hits give low values; activity change, negative = inhibition, % at 57.5 µM; 410,000 tested, 4.5% active; AID 1259415, 2018; in the data active means activity change below about -60%; inconclusive means no clear call, values can overlap the other calls; inactive means above about -39%
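Human foreskin fibroblasts infected with luciferase-reporter HCMV at MOI 1 PFU/cell, compounds at two doses. Luciferase measured 72 h post infection; normalized to buffer-only basal and Salinomycin (10uM) controls.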
* = called active by the depositor; ? = inconclusive; · = not tested or not shown; ! = a repeat was not active; [ ] = dose if it differs, or a comment. Most compounds without a hit are left out; they make up all but 14% or so of the library. Unless noted, the call rests on the fitted dose curve; in most records, active means well fitted curve in the direction sought with a large enough effect; inconclusive means small, poorly fitted or top-dose-only effect, or another doubt; inactive means no such curve, though single readings can be large; an effect the other way counts as inactive or inconclusive. On the % scale 0 is the no-effect control and ±100 the full control effect.

SMILES | Pf growth 96h | Giardia FBPA inh | Sm TGR block | Pf growth 48h | HCMV antiviral
COc1ccc2nc(NC(=O)CCn3cccc3)sc2c1 | 20% | 6% | -2% | 55% | 49
CCN(CC)S(=O)(=O)c1cccc(C(=O)N[C@H](C(=O)Nc2nc3ccc(F)cc3s2)C(C)C)c1 | 2.6µM* | 0% | -5% | 13µM* | 150
Cc1ccc(NC(=O)CN(C)CC(=O)Nc2ccccc2-c2ccccc2)cc1 | 13µM* | -6% | 13% | ? | -4
O=C(COC(=O)/C=C/c1cccc(Br)c1)Nc1ccc(Cl)cn1 | · | · | · | · | 47
Cc1cncn1CCc1nc2c3ccccc3nc(SCC(=O)Nc3ccc(F)cc3)n2n1 | · | · | 7% | · | -5
C[C@H]1CN([C@@H](C)CO)C(=O)CCCn2cc(nn2)CO[C@@H]1CN(C)S(=O)(=O)c1cn(C)cn1 | · | · | · | · | 11
Cc1nc2n(n1)C(c1ccccc1)C1=C(CC(c3ccco3)CC1=O)N2 (centres undefined) | ? | 2% | 56µM* | ? | -3
CCC(C)Nc1nc(-c2c[nH]c3ccccc23)cs1 (centres undefined) | ? | ? | 1% | 8.3µM* | 30
COc1ccc(OC)c(CN2CCN(Cc3cc(OC)c(OC)c(OC)c3)CC2)c1 | 13µM* | -27% | -22% | 0% | 24
CCN(CC)S(=O)(=O)c1ccc2oc(C(=O)NCc3ccc(C)cc3)c(C)c2c1 | · | -3% | 0% | 9.3µM* | 50
Cc1nn2c(=O)cc(COc3ccc(/C=C(\C#N)C(=O)Nc4ccc(F)cc4)cc3)nc2s1 | · | · | 9% | · | 2
c1ccc(-c2nc(-c3ccco3)n3ccccc23)cc1 | -7% | -24% | 11µM* | 0% | 37
CN(C)/C=C1\N=C(c2ccccc2)OC1=O | 35% | 0% | 3% | 27% | -22
O=C(Nc1ccc(Br)cc1)c1ccc(F)c(S(=O)(=O)NCc2cccs2)c1 | ? | -4% | 7% | ? | -92*
O=C(NCCCN1CCN(CCCNC(=O)c2cccc(Cl)c2)CC1)c1cccc(Cl)c1 | 12µM* | 3% | -1% | ? | 2
CN1CCN(c2nc3ccccn3c(=O)c2C=C(C#N)C#N)CC1 | 28% | 6% | -26% | -10% | -26
COC1C(O)C(C)OC(OC2C(Oc3cccc4c(O)c5c(=O)oc6ccc(C)c7c(=O)oc(c34)c5c67)OC(C)C(O)C2O)C1O (centres undefined) | · | · | · | · | -97*
CC1(c2ccc(OC(F)F)cc2)NC(=O)N(CC(=O)Nc2cccnc2Cl)C1=O (centres undefined) | ? | · | -1% | -8% | 18
O=C(NCc1ccccn1)[C@H]1[C@H](CO)[C@H]2Cn3c(cccc3=O)[C@@H]1N2CC1CCCCC1 | · | · | · | · | -1
O=C1CC(c2ccsc2)c2cc3c(cc2N1)OCCO3 (centres undefined) | 12µM* | -8% | 1% | ? | 30
COC(=O)c1ccc(NC(=O)c2snnc2-c2ccccc2)cc1 | ? | 0% | -1% | -4% | ?
COc1ccc(/C=C/c2nc3sc4c(c3c(=O)o2)CCC4)cc1 | · | · | · | · | -37
COc1ccccc1CC(=O)N1CCN(S(=O)(=O)c2cccs2)CC1 | 15µM* | · | 1% | -16% | 5
O=C(NCCCN1CCOCC1)c1cc2nc(-c3ccco3)cc(C(F)(F)F)n2n1 | ? | 1% | -3% | 21% | -40
CC1=N/C(=C/c2cccnc2)C(=O)O1 | 3% | 5% | 22µM* | 12% | ?
SMILES | Pf growth 96h | Giardia FBPA inh | Sm TGR block | Pf growth 48h | HCMV antiviral
CC1CCC2C(C)C(=O)OC3OC4(C)CCC1C32OO4 (centres undefined) | 16% | 1% | 3% | 0.0033µM* | 38
CC(C)CCNC(=O)C(c1ccco1)N(Cc1ccccc1)C(=O)c1snc(C(N)=O)c1N (centres undefined) | · | -1% | -28% | ? | -20
COc1ccc(Cc2nnc(SCC(=O)Nc3ccccc3C)n(N)c2=O)cc1 | 2% | · | -5% | -25% | -19
O=C(Nc1nnc(S(=O)(=O)N2CCN(c3ccc(F)cc3)CC2)s1)c1ccco1 | 4% | · | ? | -29% | -39
OCCNCc1c(OCc2ccc(Cl)cc2)ccc2ccccc12 | -18% | -4% | 14% | 0%[0.00184 µM] | -79*
CC(C)n1c(NCCO)nc2ccccc21 | ? | -6% | 8% | 38% | 5
Cc1ccc2nc(Br)c3c(c2c1)OC(CBr)C3 (centres undefined) | ? | 3% | 4% | 0% | -38
O=C1Cc2ccccc2C(c2ccc(Br)cc2)N1 (centres undefined) | · | 6% | -2% | ? | 9
COc1ccc(Cl)cc1NC(=O)C1CC(c2ccccc2Cl)=NO1 (centres undefined) | · | · | · | · | -15
CCOC(=O)N1CCN(S(=O)(=O)c2c(C(=O)N3CCCCC3)c(C)n(C)c2C)CC1 | 25% | · | -7% | 1% | -31
COC(=O)CC1C(C)(C)C(=O)C2CC3C4=CC(=O)OC(c5ccoc5)[C@]4(C)CCC3[C@@]1(C)C2=O (some centres undefined) | · | 7% | · | · | ·
Cc1ccc(C(C(=O)NCC2CCCO2)N(C(=O)c2snc(C(N)=O)c2N)c2ccc3c(c2)OCCO3)cc1 (centres undefined) | -4% | -7% | 5% | 10µM* | -5
CC(=O)c1ccc2c(c1)N(Cc1ccccc1Cl)C(=O)C(C)S2 (centres undefined) | · | · | · | · | -98*
O=S(=O)(c1ccc(Cl)cc1)N1CCN(C(=S)NCC2CCCO2)CC1 (centres undefined) | -10% | 11% | -14% | 0.93µM* | -5
CC1CCC(C(C)C)C(OC(=O)Cn2c(-c3ccc(F)cc3)[n+](C)c3ccccc32)C1 (centres undefined) | ? | 5% | -2% | 0.83µM* | -102*
CCc1ccc(C2=NNC(=Nc3c(C)n(C)n(-c4ccccc4)c3=O)SC2)cc1 | 15% | -11% | -8% | 14% | -11
COc1cccc(C2=CC(c3ccc(C)cc3)n3ncnc3N2)c1 (centres undefined) | 46% | -3% | 18µM* | ? | ·
CC(O)(CS(=O)(=O)c1cccc(C(F)(F)F)c1)C(=O)Nc1ccc(C(F)(F)F)cc1 (centres undefined) | -3% | -8% | -31% | ? | -3
CCCCOC(=O)c1ccc(NC(=O)C(CCS(C)(=O)=O)NC(C)=O)cc1 (centres undefined) | 5.2µM* | 6% | -2% | 56% | 31
O=C(O)C(O)(c1ccccc1)C1CCCCC1 (centres undefined) | ? | 7% | 36% | -2% | 20
Cc1ccc(S(=O)(=O)N2CCC(=O)N(C(COCc3cccc(Cl)c3)C(C)C)CC2)cc1 (centres undefined) | 10µM* | -9% | -16% | 15µM* | -11
CCN(CC(=O)NC1CC1)S(=O)(=O)c1ccccc1 | -14% | · | -3% | 33% | 10
O=C(C[n+]1ccc(/C=C/c2ccccc2)cc1)c1ccc2c(c1)OCCO2 | ? | 0% | -13% | ? | -83*
CN1CCN(c2ccc(F)cc2N)CC1 | ? | 1% | 0% | 23% | 33
O=C(CSc1ccc(-c2cccs2)nn1)Nc1ccccc1C(F)(F)F | · | · | 0% | · | -25
